Activity calls are given as the source filed them. Rule for the calls: active = hit-call score of the fitted dose curve at least 0.9, where 1 is the maximum; inactive = score below 0.9.

One assay can be described thus: CCTE_Padilla_ZF_Score.Craniofacial: CCTE's 144 Hour Post-fertilization zebrafish Assay Score for Craniofacial Malformation, Padilla Lab (AID 2284405). In outline:
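Craniofacial defects were scored at 6 dpf by two blinded observers using stereomicroscopy. Exposure of wild-type embryos began at 6–8 hpf in sealed wells of 10% Hanks' solution at 26C, with chemical removed by rinsing at 5 dpf.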
For `C=C(F)C(=O)OC(C(F)(F)F)C(F)(F)F`, the outcome was inactive.

Take `O=C(O)C(F)(F)C(F)(F)C(F)(F)C(F)(F)C(F)(F)C(F)(F)C(F)(F)C(F)F`: the call was inactive.

In the case of `O=C(O)C(F)(F)OC(F)(F)C(F)(F)OC(F)(F)C(F)(F)C(F)(F)C(F)(F)F`, the compound was called inactive.

Turning to `O=S(=O)(O)C(F)(F)C(F)(F)OC(F)(F)C(F)(F)F`, the compound was classed as inactive.

`C=C(C)C(=O)OCCC(F)(F)C(F)(F)C(F)(F)C(F)(F)C(F)(F)C(F)(F)C(F)(F)C(F)(F)F`: the call was inactive.

With `OCC(F)(OC(F)(F)C(F)(OC(F)(F)C(F)(F)C(F)(F)F)C(F)(F)F)C(F)(F)F` (stereo not drawn), the AC50 is 34.8 µM (active).

A short description of a further assay: CCTE_Padilla_ZF_Score.Edema: CCTE's 144 Hour Post-fertilization zebrafish Assay Score for Edema Malformation, Padilla Lab (AID 2284406). Here is the method: CCTE_Padilla_ZF_Phenotype_Score is a whole embryo, multiplexed assay using zebrafish ova exposed for 144 hours post fertilization on a 96-well plate.CCTE_Padilla_ZF_Score.Edema is one of one assay component(s) measured or calculated from the CCTE_Padilla_ZF_Phenotype_Score assay. It is designed to make measurements of zebrafish development as detected with brightfield microscopy of developing zebrafish embryos.Data from the assay component CCTE_Padilla_ZF_Score.Edema was analyzed into 1 assay endpoints. This assay endpoint, CCTE_Padilla_ZF_Score.Edema, was analyzed in the positive analysis fitting direction relative to DMSO as the negative control and baseline of activity. Using a type of viability reporter, gain-of-signal activity can be used to understand changes in developmentals as they relate to the whole embryo. To generalize the intended target to other relatable targets, this assay endpoint is annotated to the zebrafish development intended target family, where the subfamily is embryonic edema.
Zebrafish husbandry: Wild type adult zebrafish (Danio rerio; undefined outbred stock obtained from Aquatic Research Organisms, Hampton, NH, 03842) were housed in an AAALAC-approved animal facility at 28C with a 14:10 h light: dark cycle (lights on at 08:30 h). Adult fish (2-3 females per male; density = 15-20 adults per tank) were kept in one of several 9-liter (L) flow-through colony tanks (Aquaneering Inc., San Diego, CA). All adults in a colony tank were placed in a 2 L (static) breeding tank (Aquatic Habitats, Apopka, FL) one hour prior to light onset. Typically, adults from two to three colony tanks were mated on the same day. Two hours after light onset the adults were returned to the colony tank. All embryos were gathered from each breeder tank, pooled, and placed in a 28C water bath for 2 h, followed by two washes with 0.06% bleach (v/v) in 10% Hanks' Balanced Salt Solution (13.7 mM NaCl 0.54 mM KCl, 25 uM Na2HPO4, 130 uM CaCl2 100 um MgSO4 and 420 um NaHCO3,), hereafter referred to as Hanks' solution, for 5 min in order to remove any residual bacteria or fungi. Immediately following washing, the embryos were examined, and healthy embryos were separated from dead or unfertilized eggs and moved into fresh Hanks'. Chemical exposures: Zebrafish embryos were exposed in 96-well plates. Between 6- and 8-hours post fertilization (hpf), healthy embryos (with chorions) were transferred, one embryo per well, into 96 well (0.5 mL) microtiter plates (Cell Culture-Treated, Flat-Bottom Microplate 96 well [Corning Costar, Kennebunk, ME; Cat 09-761-145]) filled with 200 uL of Hanks' solution. A random number generator was used to assign the order in which the rows of embryos were plated in 96 well plates each week. After plating, the embryos were dosed with 0.8 uL of the chemical dosing solution then immediately sealed with AlumaSeal II (Excel Scientific Inc, Victorville, CA) to prevent volatilization of the chemicals, and then placed in a leakproof secondary container. These containers were placed in an incubator maintained on a 14:10 h light: dark cycle at 26C for rearing. On 5 dpf, live larvae were gently moved out of the plate with test chemicals and into a new 96 well mesh plate (Millipore Corp., Bedford, MA) with just the Hanks' solution. Once within the mesh well plate, the animals were rinsed with 400 uL of fresh Hanks' three times, and then the plates were covered with a non-adhesive material (Microseal A, BioRad, Hercules, CA), plate lid added, and then plate sides wrapped in Parafilm (PM992, Bermis Company, Neenah, WI), and returned to the incubator. This rinse on 5 dpf was conducted to lessen the possible exposure of the human assessors to the chemicals during detailed examination of each larva at 6 dpf.Larval assessments: On 6 dpf between 8 and 10 AM, two individual assessors, blinded to the chemical treatments, independently examined each larva for mortality, hatching status, and malformations using an Olympus SZH10 stereo microscope. […]
In the case of `C=C(F)C(=O)OC(C(F)(F)F)C(F)(F)F`, the call was inactive.

As for `O=C(O)C(F)(F)C(F)(F)C(F)(F)C(F)(F)C(F)(F)C(F)(F)C(F)(F)C(F)F`, the compound was classed as inactive.

Regarding `O=C(O)C(F)(F)OC(F)(F)C(F)(F)OC(F)(F)C(F)(F)C(F)(F)C(F)(F)F`, the outcome was inactive.

Consider `O=S(=O)(O)C(F)(F)C(F)(F)OC(F)(F)C(F)(F)F`, for which the outcome was inactive.

Turning to `C=C(C)C(=O)OCCC(F)(F)C(F)(F)C(F)(F)C(F)(F)C(F)(F)C(F)(F)C(F)(F)C(F)(F)F`, the outcome was inactive.

For the compound `OCC(F)(OC(F)(F)C(F)(OC(F)(F)C(F)(F)C(F)(F)F)C(F)(F)F)C(F)(F)F` (stereo not drawn), the result was inactive.

A further assay can be described thus: CCTE_Padilla_ZF_Score.Spine: CCTE's 144 Hour Post-fertilization zebrafish Assay Score for Spine Malformation, Padilla Lab (AID 2284407). In outline:
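Spine malformation scored at 6 dpf by two independent blinded observers under stereomicroscope, after static sealed exposure from 6–8 hpf at 26C in Hanks' solution with rinse on 5 dpf. Positive-direction fit against DMSO control.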
As for `C=C(F)C(=O)OC(C(F)(F)F)C(F)(F)F`, the compound was called inactive.

Regarding `O=C(O)C(F)(F)C(F)(F)C(F)(F)C(F)(F)C(F)(F)C(F)(F)C(F)(F)C(F)F`, the result was inactive.

With `O=C(O)C(F)(F)OC(F)(F)C(F)(F)OC(F)(F)C(F)(F)C(F)(F)C(F)(F)F`, the compound was classed as inactive.

With `O=S(=O)(O)C(F)(F)C(F)(F)OC(F)(F)C(F)(F)F`, the outcome was inactive.

For the compound `C=C(C)C(=O)OCCC(F)(F)C(F)(F)C(F)(F)C(F)(F)C(F)(F)C(F)(F)C(F)(F)C(F)(F)F`, the compound was called inactive.

Take `OCC(F)(OC(F)(F)C(F)(OC(F)(F)C(F)(F)C(F)(F)F)C(F)(F)F)C(F)(F)F` (stereo not drawn): the compound was called inactive.

Broadly, the AC50 is the midpoint of the concentration-response curve, whichever way the signal moves.
